# Data published in the supplement of paper PMC8728848.
# Many of the other results were omitted from the sample, so the strongest signals are more common in it than they were.
# B1: CBM32-5 (Clostridium perfringens) (protein)
# chain: MGSSHHHHHHSSGLVPRGSHMASALPQGNMKATATSEHPDVGNEGLAKFAIDGKENTIWHTKYNPVEELPQSITLELGGSYEINKFTYLPRSGAKNGNITKYELHVSEDGNNFRKISEGNWDDSGSLKTLKFNSTKATHVKLVALEGVGGFASAAELNVFA
# B2: PEB1 (Campylobacter jejuni), Q0P9X8 (protein)
# chain: MVFRKSLLKLAVFALGACVAFSNANAAEGKLESIKSKGQLIVGVKNDVPHYALLDQATGEIKGFEVDVAKLLAKSILGDDKKIKLVAVNAKTRGPLLDNGSVDAVIATFTITPERKRIYNFSEPYYQDAIGLLVLKEKKYKSLADMKGANIGVAQAATTKKAIGEAAKKIGIDVKFSEFPDYPSIKAALDAKRVDAFSVDKSILLGYVDDKSEILPDSFEPQSYGIVTKKDDPAFAKYVDDFVKEHKNEIDALAKKWGL
# Columns and labels:
# Assay in all cases: glycan array binding signal (z-score within array); higher = stronger binding
# Conditions in all cases: glycan notation: IUPAC condensed, linker removed
# Fuc(a1-2)Gal(b1-4)Glc6S = target: Fuc(a1-2)Gal(b1-4)Glc6S
# Outline: (§1)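 Arrays were curated from the Consortium for Functional Glycomics database, 3228 in total, and kept only where the protein sequence was available. Binding is expressed as a within-array Z-score. This score was averaged across arrays of the same protein sequence at different concentrations or buffers and across linkers, and negative values can be read as non-binding.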
# [1] = target: Fuc(a1-2)[GalNAc(a1-3)]Gal(b1-4)[Fuc(a1-3)]GlcNAc
# Outline: as §1
# [2] = target: Fuc(a1-2)[GalNAc(a1-4)]Gal(b1-4)GlcNAc
# Outline: as §1
# [3] = target: Fuc(a1-2)[GalNAc(b1-3)]Gal
# Outline: as §1
# Gal(a1-3)Gal = target: Gal(a1-3)Gal
# Outline: as §1
# Gal(a1-3)Gal(b1-4)Glc = target: Gal(a1-3)Gal(b1-4)Glc
# Outline: as §1
# Gal(a1-4)Gal(b1-4)GlcNAc = target: Gal(a1-4)Gal(b1-4)GlcNAc
# Outline: as §1
# [4] = target: Gal(b1-3)[Fuc(a1-4)]GlcNAc(b1-3)Gal(b1-4)GlcNAc
# Outline: as §1
# [5] = target: Gal(b1-3)[Fuc(a1-4)]GlcNAc(b1-3)Gal(b1-4)[Fuc(a1-3)]GlcNAc
# Outline: as §1
# [6] = target: Gal(b1-4)GlcNAc(a1-6)Gal(b1-4)GlcNAc
# Outline: as §1
# [7] = target: Gal(b1-4)GlcNAc(b1-3)Gal(b1-4)[Fuc(a1-3)]GlcNAc(b1-3)Gal(b1-4)[Fuc(a1-3)]GlcNAc
# Outline: as §1
# [8] = target: Gal(b1-4)GlcNAc(b1-3)GalNAc
# Outline: as §1
# [9] = target: Gal(b1-4)GlcNAc(b1-3)[Gal(b1-4)GlcNAc(b1-6)]Gal(b1-4)GlcNAc
# Outline: as §1
# [10] = target: Gal(b1-4)GlcNAc(b1-6)Gal(b1-4)GlcNAc
# Outline: as §1
# GalNAc(a1-3)Gal = target: GalNAc(a1-3)Gal
# Outline: as §1
# GalNAc(b1-3)Gal = target: GalNAc(b1-3)Gal
# Outline: as §1
# [11] = target: GalNAc(b1-3)Gal(a1-4)Gal(b1-4)GlcNAc
# Outline: as §1
# GalNAc(b1-3)GalNAc = target: GalNAc(b1-3)GalNAc
# Outline: as §1
# [12] = target: GlcNAc(b1-3)Gal(b1-4)GlcNAc
# Outline: as §1
# [13] = target: Man(a1-2)Man(a1-2)Man(a1-6)[Man(a1-3)]Man
# Outline: as §1
# Man(a1-2)Man(a1-3)Man = target: Man(a1-2)Man(a1-3)Man
# Outline: as §1
# [14] = target: Man(a1-2)Man(a1-3)[Man(a1-6)]Man(a1-6)[Man(a1-2)Man(a1-3)]Man(b1-4)GlcNAc(b1-4)GlcNAc
# Outline: as §1
# [15] = target: Neu5Ac(a2-3)Gal(b1-3)[Fuc(a1-4)]GlcNAc
# Outline: as §1
# [16] = target: Neu5Ac(a2-3)Gal6S(b1-4)GlcNAc
# Outline: as §1
# [17] = target: Neu5Ac(a2-3)GalNAc(b1-4)GlcNAc
# Outline: as §1
# [18] = target: Neu5Ac(a2-6)Gal(b1-4)GlcNAc6S
# Outline: as §1
# [19] = target: Neu5Ac(a2-8)Neu5Ac(a2-8)Neu5Ac(a2-8)Neu5Ac(a2-3)[GalNAc(b1-4)]Gal(b1-4)Glc
# Outline: as §1
# Fuc(a1-2)Gal(b1-4)Glc = target: Fuc(a1-2)Gal(b1-4)Glc
# Outline: as §1
# [20] = target: Fuc(a1-2)Gal(b1-4)GlcNAc6S
# Outline: as §1
# [21] = target: Fuc(a1-2)Gal6S(b1-4)GlcNAc
# Outline: as §1
# [22] = target: Fuc(a1-2)[GalNAc(a1-3)]Gal(b1-4)GlcNAc(b1-2)Man(a1-3)[Fuc(a1-2)[GalNAc(a1-3)]Gal(b1-4)GlcNAc(b1-2)Man(a1-6)]Man(b1-4)GlcNAc(b1-4)GlcNAc
# Outline: as §1
# [23] = target: Fuc(a1-3)[Gal(b1-4)]GlcNAc(b1-2)Man(a1-3)[Fuc(a1-3)[Gal(b1-4)]GlcNAc(b1-2)Man(a1-6)]Man(b1-4)GlcNAc(b1-4)GlcNAc
# Outline: as §1
# [24] = target: Fuc(a1-3)[Gal(b1-4)]GlcNAc(b1-4)Gal(b1-4)[Fuc(a1-3)]GlcNAc
# Outline: as §1
# [25] = target: Gal(a1-3)Gal(b1-3)[Fuc(a1-4)]GlcNAc(b1-2)Man(a1-3)[Gal(a1-3)Gal(b1-3)[Fuc(a1-4)]GlcNAc(b1-2)Man(a1-6)]Man(b1-4)GlcNAc(b1-4)GlcNAc
# Outline: as §1
# [26] = target: Gal(a1-4)Gal(b1-4)GlcNAc(b1-2)Man(a1-3)[Gal(a1-4)Gal(b1-4)GlcNAc(b1-2)Man(a1-6)]Man(b1-4)GlcNAc(b1-4)GlcNAc
# Outline: as §1
# Gal(b1-2)Gal = target: Gal(b1-2)Gal
# Outline: as §1
# [27] = target: Gal(b1-3)[Fuc(a1-4)]GlcNAc(b1-2)Man(a1-3)[Gal(b1-3)[Fuc(a1-4)]GlcNAc(b1-2)Man(a1-6)]Man(b1-4)GlcNAc(b1-4)GlcNAc
# Outline: as §1
# [28] = target: Gal(b1-3)[Neu5Ac(a2-6)]GalNAc
# Outline: as §1
# [29] = target: Gal(b1-4)GlcNAc(b1-2)Man(a1-3)[Gal(b1-4)GlcNAc(b1-2)Man(a1-6)]Man(b1-4)GlcNAc(b1-4)[Fuc(a1-6)]GlcNAc
# Outline: as §1
# [30] = target: Gal(b1-4)GlcNAc(b1-3)Gal(b1-3)GlcNAc
# Outline: as §1
# [31] = target: Gal(b1-4)GlcNAc(b1-3)Gal(b1-4)Glc
# Outline: as §1
# Gal3S(b1-4)Glc = target: Gal3S(b1-4)Glc
# Outline: as §1
# [32] = target: Gal3S(b1-4)[Fuc(a1-3)]Glc6S
# Outline: as §1
# [33] = target: GalNAc(b1-4)GlcNAc(b1-2)Man(a1-3)[GalNAc(b1-4)GlcNAc(b1-2)Man(a1-6)]Man(b1-4)GlcNAc(b1-4)GlcNAc
# Outline: as §1
# [34] = target: GlcNAc(a1-4)Gal(b1-4)GlcNAc
# Outline: as §1
# [35] = target: Kdn(a2-3)Gal(b1-4)[Fuc(a1-3)]GlcNAc
# Outline: as §1
# [36] = target: Man(a1-2)Man(a1-6)[Man(a1-3)]Man(a1-6)[Man(a1-2)Man(a1-2)Man(a1-3)]Man
# Outline: as §1
# [37] = target: Neu5Ac(a2-3)Gal(b1-3)GlcNAc(b1-3)Gal(b1-4)GlcNAc
# Outline: as §1
# [38] = target: Neu5Ac(a2-3)Gal(b1-3)[Fuc(a1-4)]GlcNAc(b1-3)Gal(b1-4)[Fuc(a1-3)]GlcNAc
# Outline: as §1
# [39] = target: Neu5Ac(a2-3)Gal(b1-4)GlcNAc(b1-3)Gal(b1-4)[Fuc(a1-3)]GlcNAc
# Outline: as §1
# [40] = target: Neu5Ac(a2-3)Gal(b1-4)[Fuc(a1-3)]GlcNAc(b1-3)Gal(b1-4)GlcNAc
# Outline: as §1
# [41] = target: Neu5Ac(a2-3)Gal(b1-4)[Fuc(a1-3)]GlcNAc(b1-3)GalNAc
# Outline: as §1
# [42] = target: Neu5Ac(a2-3)Gal(b1-4)[Fuc(a1-3)]GlcNAc(b1-6)[Neu5Ac(a2-3)Gal(b1-3)]GalNAc
# Outline: as §1
# [43] = target: Neu5Ac(a2-3)[GalNAc(b1-4)]Gal(b1-4)GlcNAc(b1-3)GalNAc
# Outline: as §1
# [44] = target: Neu5Ac(a2-3)[Neu5Ac(a2-6)]GalNAc
# Outline: as §1
# [45] = target: Neu5Ac(a2-6)Gal(b1-4)GlcNAc(b1-2)Man(a1-6)Man(b1-4)GlcNAc(b1-4)GlcNAc
# Outline: as §1
# [46] = target: Neu5Ac9Ac(a2-3)Gal(b1-3)GlcNAc
# Outline: as §1
# [47] = target: Neu5Gc(a2-3)Gal(b1-3)[Fuc(a1-4)]GlcNAc
# Outline: as §1
# [48] = target: Neu5Gc(a2-6)Gal(b1-4)GlcNAc
# Outline: as §1
binder,measurement,setting,value
B1,glycan array binding signal (z-score),Fuc(a1-2)Gal(b1-4)Glc6S,-0.037
same,glycan array binding signal (z-score),[1],-0.639
same,glycan array binding signal (z-score),[2],9.74
same,glycan array binding signal (z-score),[3],6.11
same,glycan array binding signal (z-score),Gal(a1-3)Gal,-0.718
same,glycan array binding signal (z-score),Gal(a1-3)Gal(b1-4)Glc,2.12
same,glycan array binding signal (z-score),Gal(a1-4)Gal(b1-4)GlcNAc,0.124
same,glycan array binding signal (z-score),[4],-0.65
same,glycan array binding signal (z-score),[5],-0.543
same,glycan array binding signal (z-score),[6],0.343
same,glycan array binding signal (z-score),[7],-0.59
same,glycan array binding signal (z-score),[8],0.285
same,glycan array binding signal (z-score),[9],3.1
same,glycan array binding signal (z-score),[10],0.749
same,glycan array binding signal (z-score),GalNAc(a1-3)Gal,2.91
same,glycan array binding signal (z-score),GalNAc(b1-3)Gal,4.11
same,glycan array binding signal (z-score),[11],1.22
same,glycan array binding signal (z-score),GalNAc(b1-3)GalNAc,0.845
same,glycan array binding signal (z-score),[12],-0.249
same,glycan array binding signal (z-score),[13],-0.584
same,glycan array binding signal (z-score),Man(a1-2)Man(a1-3)Man,-0.091
same,glycan array binding signal (z-score),[14],-0.536
same,glycan array binding signal (z-score),[15],-0.236
same,glycan array binding signal (z-score),[16],-0.395
same,glycan array binding signal (z-score),[17],-0.526
same,glycan array binding signal (z-score),[18],-0.183
same,glycan array binding signal (z-score),[19],-0.621
B2,glycan array binding signal (z-score),Fuc(a1-2)Gal(b1-4)Glc,-0.354
same,glycan array binding signal (z-score),[20],-0.084
same,glycan array binding signal (z-score),[21],0.768
same,glycan array binding signal (z-score),[22],1.37
same,glycan array binding signal (z-score),[23],-0.842
same,glycan array binding signal (z-score),[24],0.229
same,glycan array binding signal (z-score),[25],3.87
same,glycan array binding signal (z-score),[26],3.37
same,glycan array binding signal (z-score),Gal(b1-2)Gal,0.469
same,glycan array binding signal (z-score),[27],4.54
same,glycan array binding signal (z-score),[28],-0.718
same,glycan array binding signal (z-score),[29],0.818
same,glycan array binding signal (z-score),[30],0.014
same,glycan array binding signal (z-score),[31],-0.613
same,glycan array binding signal (z-score),[10],-1.39
same,glycan array binding signal (z-score),Gal3S(b1-4)Glc,-1.26
same,glycan array binding signal (z-score),[32],0.849
same,glycan array binding signal (z-score),[33],4.17
same,glycan array binding signal (z-score),[34],0.303
same,glycan array binding signal (z-score),[35],-0.113
same,glycan array binding signal (z-score),[36],-0.547
same,glycan array binding signal (z-score),[37],-0.813
same,glycan array binding signal (z-score),[38],0.311
same,glycan array binding signal (z-score),[39],-0.941
same,glycan array binding signal (z-score),[40],3.14
same,glycan array binding signal (z-score),[41],8.24
same,glycan array binding signal (z-score),[42],3.1
same,glycan array binding signal (z-score),[17],-0.108
same,glycan array binding signal (z-score),[43],-0.77
same,glycan array binding signal (z-score),[44],-0.361
same,glycan array binding signal (z-score),[45],1.09
same,glycan array binding signal (z-score),[46],-0.504
same,glycan array binding signal (z-score),[47],-0.646
same,glycan array binding signal (z-score),[48],0.988
